Source: PubChem BioAssay AID1347426 (Functional Genomics Laboratory (NCATS/FGL), 2020)
Hit rate of the full screen: of about 31,000 sequences, about 1,400 (4.5%) were called active. Many of the other results were omitted from the sample, so actives are more common in it than they were. Values without a mark were called inactive.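 The calls were made as follows: active = median seed-adjusted z-score above 1 or below -1; inactive = the rest.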

Assay: Novel Modifiers of Survival Motor Neuron (SMN) Protein: Gene Identification via Genome-wide siRNA Screen;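 also: luminescence tracks full-length SMN protein made from the SMN2 reporter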
Details: HEK293T SMN2-luciferase reporter, siRNA knockdown, 72 h; actives lie on both sides
Summary of the method: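 Genome-wide siRNA screen (10418 genes, 3 siRNAs each, 1 pmol per well) by reverse transfection in HEK293T cells stably carrying an SMN2-luciferase reporter; luminescence after 72 hours, normalized to negative-control siRNA, log10-transformed, MAD-scored.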

Sequence | median seed-adjusted z-score
GGAGUUUCCCAUCAAACGATT against PADI4 | 0.417
GACUUUCACAGUUCACCGATT against KCTD3 | 0.603
GGAGAACCAGUGGAAUUCATT against LIN28B | 0.407
CCACUCUCAUCAAAUCCGATT against MLL2 | -2.11 (active)
GAGGCAGUCUUAAAAUGGATT against RAB32 | -0.112
GAGCUAUGGUUACACGGUUTT against GABRQ | -0.54
CCCACCAAAUUGCACAAUATT against KLF13 | -0.501
UGAACGCAGUCAUCCGGAATT against MAPK15 | 0.0724
GGAUAUCAAUUAUUACGCUTT against LIFR | 0.031
GAGUGAGAGCUGUAGAAAATT against CREB3 | 0.0509
AUGUCACGCUGGUGCCCUATT against IFI30 | 0.401
GAGUUGUCGACACCACUUATT against PROS1 | 0.436
GGACAAAUUUUGGAGAGAATT against COG2 | 0.791
CAACGGCAGGAAAUUCUAATT against KLRA1 | 0.918
AGAAAGUGUACGACCCAAATT against NUCB1 | 0.232
CCAUCAAGCUCUACAAGGATT against TOP3B | -1.11 (active)
GGUCCCAGCUUGAAGAGAATT against CSTB | 1.08 (active)
GGAUUACGUAUCAGACAUATT against CNGA1 | -1.08 (active)
CCAUAGUCUUCAUCUACGATT against GPR153 | -1.08 (active)
CAAUAAGACUGAGUUAUUATT against ETNK1 | 0.299
GAGAGAUAUUGAUCGACUUTT against ARG2 | -0.796
CCAAGAAACUAACACGCUATT against PFKFB2 | 0.311

Sequence | median seed-adjusted z-score
AGACCGUAAUUAUCGUCCUTT against EDG1 | -0.316
CAAGCUCUGAUAUACCGAATT against HIVEP1 | 0.532
GGCUAUUAACCGAAGCAAATT against TSPAN31 | -1.13 (active)
CAGUGUAUCUUCAUAAGAUTT against TAF1L | 0.289
GGAAGACUCAUUGAACAUATT against CASP1 | -0.331
GAACAACACGACCAACAGATT against PRKD2 | 0.00493
CAGUUGCAUUGGUUCCCAUTT against EZH1 | 0.268
CGACAAGUCUUCGACCUGATT against DGKZ | 0
CAUUCGCAUUCAGUCCAUATT against FRAP1 | -1.02 (active)
CUAAGGAAGUAGUUGAUUATT against HADHB | -0.188
GCACCAUCGUCCUUGAACATT against DUOX1 | -1.09 (active)
GCGUUGACAGUGAUGCGUATT against SLC4A3 | -0.7
AAGUACAUAUAACCACUUATT against RAB14 | -0.0567
GGACCAAGAUGAUCAGAAATT against SAFB | -0.954
CAUUAAAGGUUUACCCAAUTT against IDH1 | 0.421
GCCUGUUUCAAGACACUGATT against CRNN | -0.0758
GGGUUGAAGGUGAUCAUCATT against IMMP2L | 0.919
UCAUCUUCUUUGACCCAGATT against HNF4A | -0.0274
GAUACUACCCUGAUCAUAUTT against TMTC3 | 0.266
CGGUGUGAAGAUGAUCUAATT against DNAJC24 | -0.0166
GGCUUCUUCUCGUGCAUCATT against KCNK3 | 0
CCAUUGCAAUCAACACCAATT against ALOX5 | -0.201

Sequence | median seed-adjusted z-score
GGAACACGCAUGUCUGGAATT against NOS1 | 0.0195
CCAACAAUUUAGUAGUUAUTT against TBP | -1.25 (active)
CAGAAGUCGUAGUCAUGAATT against RBM39 | -1.82 (active)
CUGCCGAACUUUUAAACAATT against MCHR2 | -0.658
GGCUCAACAUGGACCGGAUTT against BCAT2 | 0.0438
GCAGUUCCUAAAUUUCCGATT against SNX9 | 0.684
GCAUUACCGCGAUGAAUUATT against DNAI1 | -0.783
GGUGCAAUCAGAUAACAUATT against PPAPDC1A | 0.634
AGAUCUACAUCGUGAUGAATT against CDC2L1 | -1.14 (active)
GAUGGAUACCUCUACCUGATT against ZNF593 | 0.215
CCUCGGCUCCAGCAAAUCATT against CACNB1 | 0.225
CAACAAGUGUCUAAAUGUUTT against GNG11 | 0.00609
AACCCAUCGUUCCAUAUUATT against PPOX | 0.519
ACUCAGUGGAGGUCACCAATT against EIF3F | -0.0214
GCAAUUACAGGCUAGUGAATT against AKAP9 | -1.22 (active)
GAAUGGAUUCUGACCUUAUTT against MTO1 | -0.0252
CAUUGAGAAUAAUAACAGATT against PPP3CA | 0.74
CCAUAAAUGCUACGAAUAUTT against EGFR | 0.263
GGAGAGUGGUGAUCGGAUATT against MYOM3 | -0.012
GCGCAUCUAUGAUGACGAUTT against UBA1 | 1.34 (active)
CGCCGACUGUCAUGCUUCATT against FCN1 | 0.346
CACCGGUGAGAUUCCCUAUTT against ZNF546 | 0.497

Sequence | median seed-adjusted z-score
CAAUCUAACUUUUCGGACATT against CLCA2 | 0.669
CAACCACUGUGAGACGAAATT against MFGE8 | 0.0367
CGCUGAUUUUCGAGUGUAATT against EHMT2 | 0.295
GGAGACAUCUGACCCAGCATT against ARHGAP9 | 0
UCACUUUCCCUGUAAAUAUTT against CD84 | 0.629
GAUUGAGAAUUCUAUUGUATT against UTP6 | -0.253
AGUGGGUGCUGAACCAUGATT against FES | 0.402
GGAGGGUCUUCAUCGCUGATT against POLR2C | -2.95 (active)
UAGGGAAGCUGAAAGUGCATT against OXER1 | -0.471
CAACCUUGCGGCAUGCAAATT against PRSSL1 | -0.221
CAUCCGAUCUGAUAGGUCUTT against EFEMP1 | 0.0157
GUUUCGAGAUUGUUGCUAUTT against CCNL1 | -1.26 (active)
GCUGAGGAGUCAGUGCAUGTT against TNFRSF18 | 0.154
AAUUCAAGCUAUGAAGAUATT against ACO2 | -1.57 (active)
GGACUUUGAGGAAACGGAATT against BRD8 | -0.133
GCAACAGUAUUUCGGUAUATT against CHEK1 | -5.1 (active)
GGAUUGAAAACAAACUCUATT against RET | -0.931
CAGUGACUGUUGUUGGUCUTT against PKD1L3 | -0.658
GCAGCUGUAUAAGUUACUATT against NFKB1 | 0.31
CUAUGAUUAUAGCCGGGUATT against PTPN22 | -0.0843
CCUCGAUUGUCUUCCGGAATT against UBA7 | 2.41 (active)
GGACUUCAAUAUCGCAGUATT against PLCE1 | 0.597

Sequence | median seed-adjusted z-score
GCAUCGGGAAUAAAAUUUATT against LSM2 | -1.48 (active)
GAAUUGGGCUUGUUGAUAUTT against KCNB2 | 1.22 (active)
GCUUUCAUCGGCUCCAUAATT against CARM1 | 0.317
GGUGUUGAGUUUCUGCAAATT against CHMP1A | 0
GAACCAUCUCAAUACUAUUTT against DACH2 | -0.00102
GUUAUGCCUUUAUUAAUUUTT against SF3B4 | -2.56 (active)
AGUGGACAACAGAACAAUATT against SNRPG | -3.09 (active)
GAUGAGACUUUGACUAUAATT against FGD6 | 0.536
GGGAAGAUAUUUGUCAGCATT against PLXNA2 | 0.308
UGAGAUCGCUGUCAUGUUATT against PSMD10 | 0.265
AGACCAUUGAGACCCGGAATT against PRPH | 0
CGAUAUAUGUGAUAUGCGUTT against ZNF740 | -0.914
CAAUGGUGUCUACAAGAUUTT against SLCO1C1 | 0.071
GCGGAACACGAAGAAGUAATT against TMPRSS11E | 0.0512
GGCUAUACAGGGUAGACAATT against PXDNL | -0.186
CAUCAUUACGAUUAGCCUATT against ARFGAP3 | 0.00412
GUAACUUCCUAUUCACCAATT against EPAS1 | -0.166
GCCUUUUGCUCAUCUCACUTT against TNFSF11 | 0.0212
CCAUUCUUCUAGCAACUGATT against DDX47 | -0.398
CUAUGGUAAUGUUUGCUUUTT against ZXDB | 0.186
